From the supplement of paper PMC10981050 come the findings set out here.

Assay in all cases: cell viability relative to vehicle control; higher = less cytotoxic
Common to all, as to conditions: 10 µM

The test system of one assay is K562. The method, boiled down:
(§1)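 CRISPR-edited mutant clones and isogenic wild-type clones from four leukaemia lines were screened against Selleck bioactive, kinase and epigenetic probe libraries, with identity-inconsistent compounds excluded. Each compound was acoustically dispensed at a single 10 µM dose into 384-well plates holding 2000 cells in 50 µL medium per well. After 48 h the supernatant was removed and CellTiter-Glo luminescence was read. Viability was expressed as percent of the on-plate vehicle control and analysed in Genedata Screener.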

Another assay has as its system MARIMO. The gist of the method:
as §1

Another assay concerns MOLM14. The gist of the method:
as §1

Another assay deals with OCI-AML2. The method, boiled down:
as §1

“And” between values parts separate entries of the source, which are not always exact repeats. Equal values may be shown once. Where a name gives a salt, the structure may show the parent alone.

For orientation: cell viability means a read-out of living cells in per cent, often relative to untreated cells. On to `CCOC(=O)[C@H](CCc1ccccc1)N[C@@H](C)C(=O)N1CCC[C@H]1C(=O)O` [Enalapril maleate (Vasotec)], for which the cell viability in the assay on K562 (SRSF2 genotype: SRSF2 P95H/wt) is 106% and 100%; in the assay on K562 (SRSF2 genotype: SRSF2 wt/wt) it was 106%; in the assay with MARIMO (SRSF2 genotype: SRSF2 P95H/wt), 99.6%; in the assay on MARIMO (SRSF2 genotype: SRSF2 wt/wt), 111%; with MOLM14 (SRSF2 genotype: SRSF2 P95H/wt) it was 112%; in the assay with MOLM14 (SRSF2 genotype: SRSF2 wt/wt), 103%. Besides, the cell viability came to 94.2% with OCI-AML2 (SRSF2 genotype: P95H/wt) and 97.8% with OCI-AML2 (SRSF2 genotype: wt/wt).
On to `Cc1nc(Nc2cnn(C3CCNCC3)c2)nc2c1N(C)C(=O)c1cc3ccccc3cc1N2C`, for which the cell viability with K562 (SRSF2 genotype: SRSF2 P95H/wt) was 56% and 67.5%; in the assay on K562 (SRSF2 genotype: SRSF2 wt/wt) it was 60.7%; in the assay with MARIMO (SRSF2 genotype: SRSF2 P95H/wt), 50.7%; with MARIMO (SRSF2 genotype: SRSF2 wt/wt), 63.7%; in the assay with MOLM14 (SRSF2 genotype: SRSF2 P95H/wt), 15.9%; in the assay on MOLM14 (SRSF2 genotype: SRSF2 wt/wt) it was 5.53%. Besides, the cell viability was 19.2% in the assay with OCI-AML2 (SRSF2 genotype: P95H/wt) and 22% with OCI-AML2 (SRSF2 genotype: wt/wt).
As to `Cc1nc(N(C)C(=O)Cc2ccc(-c3ccccn3)cc2)sc1S(N)(=O)=O` [Pritelivir (BAY 57-1293)], the cell viability was 99.6% and 99.5% in the assay on K562 (SRSF2 genotype: SRSF2 P95H/wt); 92.1% in the assay with K562 (SRSF2 genotype: SRSF2 wt/wt); 103% with MARIMO (SRSF2 genotype: SRSF2 P95H/wt); 112% in the assay with MARIMO (SRSF2 genotype: SRSF2 wt/wt); 108% with MOLM14 (SRSF2 genotype: SRSF2 P95H/wt); 103% in the assay with MOLM14 (SRSF2 genotype: SRSF2 wt/wt). Besides, the cell viability in the assay on OCI-AML2 (SRSF2 genotype: P95H/wt) turned out to be 98.5%; in the assay on OCI-AML2 (SRSF2 genotype: wt/wt) it was 95.7%.
Consider `COc1ccc(-n2c(C)c([N+](=O)[O-])c3ccc(O)cc32)cc1`, for which the cell viability in the assay with K562 (SRSF2 genotype: SRSF2 P95H/wt) was 97.5% and 95.4%; with K562 (SRSF2 genotype: SRSF2 wt/wt), 94%; in the assay with MARIMO (SRSF2 genotype: SRSF2 P95H/wt), 99.2%; with MARIMO (SRSF2 genotype: SRSF2 wt/wt), 108%; in the assay on MOLM14 (SRSF2 genotype: SRSF2 P95H/wt) it was 93.6%; with MOLM14 (SRSF2 genotype: SRSF2 wt/wt), 98.2%. Further, the cell viability in the assay on OCI-AML2 (SRSF2 genotype: P95H/wt) came out at 73.1%; in the assay on OCI-AML2 (SRSF2 genotype: wt/wt), 80.2%.
For `CCOc1ccccc1OCCN[C@H](C)Cc1ccc(OC)c(S(N)(=O)=O)c1` [Tamsulosin hydrochloride], the cell viability with K562 (SRSF2 genotype: SRSF2 P95H/wt) was 102% and 97.9%; with K562 (SRSF2 genotype: SRSF2 wt/wt) it was 98.3%; in the assay with MARIMO (SRSF2 genotype: SRSF2 P95H/wt), 96.9%; in the assay with MARIMO (SRSF2 genotype: SRSF2 wt/wt), 107%; with MOLM14 (SRSF2 genotype: SRSF2 P95H/wt) it was 98.5%; in the assay with MOLM14 (SRSF2 genotype: SRSF2 wt/wt) it was 103%. Besides, the cell viability stood at 92.7% with OCI-AML2 (SRSF2 genotype: P95H/wt) and 104% in the assay on OCI-AML2 (SRSF2 genotype: wt/wt).
With `CCCCCCCN(CC)CCCC(O)c1ccc(NS(C)(=O)=O)cc1` (stereo not drawn) [Ibutilide fumarate], the cell viability in the assay with K562 (SRSF2 genotype: SRSF2 P95H/wt) is 87.6% and 106%; with K562 (SRSF2 genotype: SRSF2 wt/wt) it was 93.2%; in the assay with MARIMO (SRSF2 genotype: SRSF2 P95H/wt), 91.6%; in the assay on MARIMO (SRSF2 genotype: SRSF2 wt/wt), 107%; in the assay on MOLM14 (SRSF2 genotype: SRSF2 P95H/wt) it was 97.9%; with MOLM14 (SRSF2 genotype: SRSF2 wt/wt), 103%. Besides, the cell viability amounted to 97.9% in the assay on OCI-AML2 (SRSF2 genotype: P95H/wt) and 96.4% with OCI-AML2 (SRSF2 genotype: wt/wt).
With `CC(=CCNc1ncnc2nc[nH]c12)CO` [Trans-Zeatin], the cell viability with K562 (SRSF2 genotype: SRSF2 P95H/wt) is 100% and 95.4%; with K562 (SRSF2 genotype: SRSF2 wt/wt), 104%; in the assay with MARIMO (SRSF2 genotype: SRSF2 P95H/wt) it was 99%; in the assay with MARIMO (SRSF2 genotype: SRSF2 wt/wt), 108%; with MOLM14 (SRSF2 genotype: SRSF2 P95H/wt), 98.3%; in the assay with MOLM14 (SRSF2 genotype: SRSF2 wt/wt) it was 103%. The cell viability in the assay on OCI-AML2 (SRSF2 genotype: P95H/wt) worked out at 104%; in the assay on OCI-AML2 (SRSF2 genotype: wt/wt), 97.4%.
Turning to `O=C(O)CC[C@H]1CC[C@@](c2cc(F)ccc2F)(S(=O)(=O)c2ccc(Cl)cc2)CC1`, the cell viability was 102% and 101% in the assay with K562 (SRSF2 genotype: SRSF2 P95H/wt); 97.9% with K562 (SRSF2 genotype: SRSF2 wt/wt); 91.6% in the assay with MARIMO (SRSF2 genotype: SRSF2 P95H/wt); 92.1% with MARIMO (SRSF2 genotype: SRSF2 wt/wt); 98.3% in the assay with MOLM14 (SRSF2 genotype: SRSF2 P95H/wt); 99.2% in the assay on MOLM14 (SRSF2 genotype: SRSF2 wt/wt). The cell viability in the assay on OCI-AML2 (SRSF2 genotype: P95H/wt) was 102%; with OCI-AML2 (SRSF2 genotype: wt/wt) it was 97%.
Regarding `C[C@]1(c2nc3c(C(N)=O)cccc3[nH]2)CCCN1` [ABT-888 (Veliparib)], the cell viability in the assay with K562 (SRSF2 genotype: SRSF2 P95H/wt) is 93.1% and 93%; in the assay on K562 (SRSF2 genotype: SRSF2 wt/wt), 89.4%; with MARIMO (SRSF2 genotype: SRSF2 P95H/wt), 91%; in the assay with MARIMO (SRSF2 genotype: SRSF2 wt/wt) it was 96.5%; with MOLM14 (SRSF2 genotype: SRSF2 P95H/wt), 82.4%; in the assay on MOLM14 (SRSF2 genotype: SRSF2 wt/wt) it was 79%. The cell viability is 70.2% in the assay on OCI-AML2 (SRSF2 genotype: P95H/wt) and 83.5% in the assay with OCI-AML2 (SRSF2 genotype: wt/wt).
For the compound `NC(=S)c1ccncc1` [Thioisonicotinamide], the cell viability was 107% and 101% in the assay on K562 (SRSF2 genotype: SRSF2 P95H/wt); 98.9% in the assay on K562 (SRSF2 genotype: SRSF2 wt/wt); 96.9% with MARIMO (SRSF2 genotype: SRSF2 P95H/wt); 105% in the assay on MARIMO (SRSF2 genotype: SRSF2 wt/wt); 103% with MOLM14 (SRSF2 genotype: SRSF2 P95H/wt); 105% in the assay with MOLM14 (SRSF2 genotype: SRSF2 wt/wt). For the same compound, the cell viability in the assay with OCI-AML2 (SRSF2 genotype: P95H/wt) amounted to 99.4%; in the assay with OCI-AML2 (SRSF2 genotype: wt/wt) it was 110%.
For the compound `OC[C@H]1O[C@@H](Oc2ccc(O)cc2)[C@H](O)[C@@H](O)[C@@H]1O` [Arbutin (Uva, p-Arbutin)], the cell viability in the assay with K562 (SRSF2 genotype: SRSF2 P95H/wt) was 104% and 97.2%; in the assay on K562 (SRSF2 genotype: SRSF2 wt/wt), 95.1%; with MARIMO (SRSF2 genotype: SRSF2 P95H/wt), 96.6%; with MARIMO (SRSF2 genotype: SRSF2 wt/wt), 104%; in the assay on MOLM14 (SRSF2 genotype: SRSF2 P95H/wt), 103%; in the assay on MOLM14 (SRSF2 genotype: SRSF2 wt/wt) it was 101%. For the same compound, the cell viability with OCI-AML2 (SRSF2 genotype: P95H/wt) is 100%; in the assay with OCI-AML2 (SRSF2 genotype: wt/wt), 107%.
